Where “and” joins values, the source holds several entries; their conditions need not be identical. Equal values may be shown once. Inconclusive results are not listed. Calls of active or inactive are those of the source. The calls were made as follows, unless noted: active = hit-call score of the fitted dose curve at least 0.9, where 1 is the maximum; inconclusive = response in the unintended direction; inactive = score below 0.9.
Tests used:
[1] = tested on: Thyroperoxidase (TPO), gene 54314; test: CCTE_Simmons_AUR_rTPO: CCTE's Amplex UltraRed Assay for Thyroperoxidase (TPO) Inhibition, Simmons Lab (AID 2283662);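 as to AC50: potency for loss of signal meaning inhibition of peroxidase activity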
In short: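 Cell-free peroxidase activity assay using rat thyroid gland microsomes with excess H2O2 (300 uM) and 25 uM Amplex UltraRed. Compounds tested from 5 nM to 87.5 uM; fluorescence measured after 30 min at 37C, analysed relative to DMSO baseline.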

[2] = CCTE_Simmons_CellTiterGLO_HEK293T: Viability Assessment in CCTE's Assays for Thyroperoxidase (TPO) Inhibition, Simmons Lab (AID 2283665);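 as to AC50: cells exposed to compound for 24 h before readout; actives reduce ATP signal below DMSO vehicle meaning cytotoxicity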
In short: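 Luciferase-coupled ATP content after 24 h exposure gives viability; 8-point series from 5 nM to 87.5 uM final in 0.5% DMSO. Human HEK293T cells, 1% FBS medium, three biological replicates, dichlone positive control.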

[3] = Tanguay_ZF_120hpf_PFIN_legacy: (Legacy) Oregon State University Tanguay Lab 120 Hour Post-fertilization zebrafish Assay for Pectoral Fin Malformation (AID 2283648);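 also: each larva judged yes or no for fin defect by brightfield with dead larvae skipped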
In short: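 Binary pectoral fin malformation call at 120 hpf by brightfield microscopy; 5D wild-type zebrafish, chorion removed at 4 hpf, one embryo per well from 6 hpf, static exposure at 28C; DMSO (0.64% final) as baseline.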

[4] = Tanguay_ZF_120hpf_CFIN_legacy: (Legacy) Oregon State University Tanguay Lab 120 Hour Post-fertilization zebrafish Assay for Caudal Fin Malformation (AID 2283649)
Description: (§1) Tanguay_ZF_120hpf_legacy is a whole embryo, multiplexed endpoint assay using zebrafish larvae exposed for 120 hours post fertilization on a 96-well plate.Tanguay_ZF_120hpf_CFIN_legacy is one of one assay component(s) measured or calculated from the Tanguay_ZF_120hpf_legacy assay. It is designed to make measurements of zebrafish development as detected with brightfield microscopy of developing zebrafish embryos.Data from the assay component Tanguay_ZF_120hpf_CFIN_legacy was analyzed into 1 assay endpoints. This assay endpoint, Tanguay_ZF_120hpf_CFIN_legacy, was analyzed in the positive analysis fitting direction relative to DMSO as the negative control and baseline of activity. […]
(§2) Zebrafish husbandry: Tropical 5D wild-type adult zebrafish were housed in at an approximate density of 1000 per 100 gallon tank at the Sinnhuber Aquatic Research Laboratory, Oregon State University, Corvallis, OR. […] At 24 hpf, embryos were assessed for photomotor response using a custom photomotor response analysis tool (PRAT) and for developmental toxicity endpoints (MO24: mortality at 24 hpf, DP: developmental progression, SM: spontaneous movement, and NC: notochord distortion). At 120 hpf, locomotor activity was measured using Viewpoint Zebralab and assessed for 18 endpoints. […] If mortality occurred for an embryo (at either 24 or 120 hpf), the non-mortality endpoints were not measured.

[5] = Tanguay_ZF_120hpf_PIG_legacy: (Legacy) Oregon State University Tanguay Lab 120 Hour Post-fertilization zebrafish Assay for Pigmentation Malformation (AID 2283650)
In short: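 Brightfield scoring of pigmentation malformation at 120 hpf, recorded as binary present/absent per larva. Exposure: dechorionated 5D wild-type embryos, one per well, static from 6 hpf at 28C, final DMSO 0.64% (vol/vol). Dead embryos not scored.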

[6] = Tanguay_ZF_120hpf_SWIM_legacy: (Legacy) Oregon State University Tanguay Lab 120 Hour Post-fertilization zebrafish Assay for Swim Bladder Malformation (AID 2283654);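 also: swim bladder malformation in each larva scored yes or no under brightfield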
Description: as §1, with “plate.Tanguay_ZF_120hpf_SWIM_legacy” for “plate.Tanguay_ZF_120hpf_CFIN_legacy”, “Tanguay_ZF_120hpf_SWIM_legacy” for “Tanguay_ZF_120hpf_CFIN_legacy”, “Tanguay_ZF_120hpf_SWIM_legacy,” for “Tanguay_ZF_120hpf_CFIN_legacy,”
as §2

[7] = Tanguay_ZF_120hpf_TRUN_legacy: (Legacy) Oregon State University Tanguay Lab 120 Hour Post-fertilization zebrafish Assay for Truncated Body (AID 2283655)
In short: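 Whole-embryo zebrafish screen: dechorionated 5D embryos, static exposure 6–120 hpf, 28C, sealed foil-covered plates, 0.64% DMSO. Binary truncation call; gain of signal versus DMSO baseline.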

[8] = Tanguay_ZF_120hpf_NC_legacy: (Legacy) Oregon State University Tanguay Lab 120 Hour Post-fertilization zebrafish Assay for Notochord and Tail Malformation (AID 2283656)
In short: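 Binary scoring of notochord distortion by brightfield microscopy; embryos dying were not scored. Wild-type Tropical 5D embryos, chorion removed, exposed singly and statically from 6 to 120 hpf, 28C, sealed, 0.64% DMSO.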

[9] = Tanguay_ZF_120hpf_TR_legacy: (Legacy) Oregon State University Tanguay Lab 120 Hour Post-fertilization zebrafish Assay for Touch Response (AID 2283667)
In short: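 Binary touch-response call at 120 hpf, analysed as gain of signal versus DMSO baseline. Wild-type 5D larvae, static exposure at 28C, 0.64% DMSO final; 5uM trimethyltin chloride as positive control.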

[10] = STM_H9_OrnithineISnorm_perc: Stemina devTOX quickPredict H9 human embryonic stem cell (hESC)-based Assay for Ornithine (ORN) Metabolite Biomarker, Normalized (AID 2283712; active = hit-call score of the fitted dose curve at least 0.9, where 1 is the maximum; inactive = score below 0.9;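 also: ornithine released into spent medium during last day measured by mass spectrometry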)
In short: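 Ornithine in spent medium from the last 24 h of a 72 h exposure, deproteinised and quantified by UPLC-HRMS against an isotope-labelled internal standard, expressed relative to 0.1% DMSO. Pluripotent H9 cells; compound refreshed every 24 h.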

With `Cc1cc(C)nc(NS(=O)(=O)c2ccc(N)cc2)n1` as the compound, how does the AC50 [1] read?
Its AC50 is 14.3 µM (active).

Which outcome [1] does the source give for `CC(C)NCC(O)COc1ccc(CC(N)=O)cc1` (configuration not stated) here?
Its outcome is “inactive”.

For `CCc1ccc(O)cc1`, which outcome [1] is on record?
Its outcome is “inactive”.

Which AC50 [1] does the source give for `COc1ccc(N=Nc2cc(C)c(N=Nc3ccc(S(=O)(=O)O)cc3)cc2OC)cc1` here?
The AC50 was 53.9 µM (active).

And the AC50 [2]?
The AC50 was 77.9 µM (active).

Which results are given for `CCCCCCCCC=CCCCCCCCC1=NCCN1CCO`?
AC50 [1]: 37.9 µM (active) and 8.64 µM (active); AC50 [2]: 14 µM (active) and 13.8 µM (active)

With `O=c1c(O)c(-c2ccc(O)cc2)oc2cc(O)cc(O)c12` as the compound, how does the AC50 [1] read?
Its AC50 is 0.0805 µM (active).

What about the outcome [2] of the same compound?
The outcome was “inactive”.

Which AC50 [1] does the source give for `CCc1cc(C(C)(C)C)c(O)c(C(C)(C)C)c1` here?
The AC50 was 4.83 µM (active).

And the AC50 [2]?
The AC50 was 24.3 µM (active).

Which AC50 [1] does the source give for `CC(C)CCCCCCCCCCCCCCC(=O)O` here?
Its AC50 is 43.8 µM (active).

What does the source list for `CCOc1ccc(N=Nc2ccc(C=Cc3ccc(N=Nc4ccc(OCC)cc4)cc3S(=O)(=O)O)c(S(=O)(=O)O)c2)cc1`?
AC50 [1]: 30.2 µM (active); AC50 [2]: 89.1 µM (active)

For `Oc1ccc2cc(SSc3ccc4cc(O)ccc4c3)ccc2c1`, which AC50 [1] is on record?
The AC50 was 2.45 µM (active).

And the AC50 [2]?
Its AC50 is 74.3 µM (active).

For `CCOC(=O)c1ccc(N)cc1`, which AC50 [1] is on record?
The AC50 was 22.2 µM (active).

What about the AC50 [2] of the same compound?
The AC50 was 21.1 µM (active).

For `CCc1cc(Cc2cc(CC)cc(C(C)(C)C)c2O)c(O)c(C(C)(C)C)c1`, which AC50 [1] is on record?
Its AC50 is 1.8 µM (active).

What about the AC50 [2] of the same compound?
Its AC50 is 11.1 µM (active).

With `CS(=O)(=O)OCCCCOS(C)(=O)=O` as the compound, how does the outcome [3] read?
The outcome was “inactive”.

And the outcome [4]?
The outcome was “inactive”.

And the outcome [5]?
The outcome was “inactive”.

What about the outcome [6] of the same compound?
The outcome was “inactive”.

And the outcome [7]?
The outcome was “inactive”.

And the AC50 [8]?
Its AC50 is 47.1 µM (active).

What about the AC50 [1] of the same compound?
The AC50 was 30.6 µM (active).

What about the outcome [2] of the same compound?
Its outcome is “inactive”.

And the outcome [9]?
Its outcome is “inactive”.

What about the AC50 [10] of the same compound?
Its AC50 is 36.3 µM (active).

Which AC50 [1] does the source give for `CC(CN=Cc1ccccc1O)N=Cc1ccccc1O` (configuration not stated) here?
Its AC50 is 26 µM (active).

Which AC50 [1] does the source give for `O=C(Nc1ccc2c(O)c(N=Nc3ccc(N=Nc4ccc(S(=O)(=O)O)cc4)cc3)c(S(=O)(=O)O)cc2c1)c1ccccc1` here?
The AC50 was 32.7 µM (active).

What about the AC50 [2] of the same compound?
Its AC50 is 14.4 µM (active).

What does the source list for `O=C(O)c1ccc(O)cc1`?
AC50 [1]: 35.3 µM (active); outcome [2]: inactive

For `Cc1cc(S(=O)(=O)O)ccc1N=Nc1c(O)ccc2ccccc12`, which AC50 [1] is on record?
The AC50 was 35 µM (active).

And the AC50 [2]?
Its AC50 is 24 µM (active).
